Reference: PubChem BioAssay (NCI)
This is part of a sample that, as a whole, favours compounds with a hit. Of some 83,000 tested, about 20% had one in any assay.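 Negative percent growth values reflect cell death: -40 means 40% of the cells present at the start died, and -100 means all died.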 Calls of active or inactive are those of the source. Rule for the calls: active = growth percent below 10; inactive = the rest.

How the values were obtained:
Assay in all cases: NCI-60 one-dose screen, 48 h (100 = growth as untreated, 0 = no growth, -100 = all killed)
Conditions in all cases: 10 µM unless noted
[1] = test system: NCI-H23 lung
[2] = test system: NCI-H226 lung
[3] = test system: NCI-H322M lung
[4] = test system: HOP-62 NSCLC
[5] = test system: NCI-H460 lung
[6] = test system: NCI-H522 lung
[7] = test system: A549/ATCC NSCLC
[8] = test system: 786-0 renal
[9] = test system: COLO 205 colon
[10] = test system: DU-145 prostate
[11] = test system: K-562 leukemia
[12] = test system: MALME-3M melanoma
[13] = test system: MDA-MB-231 breast
[14] = test system: RXF 393 renal
[15] = test system: SF-268 CNS
[16] = test system: SF-295 CNS
[17] = test system: SF-539 CNS
[18] = test system: UACC-257 melanoma
[19] = test system: M14 melanoma

Measured: growth

CS(=O)(=O)c1ccc(C(=O)N/N=C/c2cccc3ccccc23)cc1
active: [6] 4.48%
inactive: [1] 89.6% | [2] 83.7% | [3] 93.9% | [4] 74.9% | [5] 66.8% | [7] 41.3% | [8] 90.9% | [9] 85.7% | [10] 88.8% | [11] 27.8% | [12] 69.7% | [13] 97.1% | [14] 99.3% | [15] 85.7% | [16] 76% | [17] 89.3% | [18] 41.1% | [19] 66.8%

Cc1ccc(C(=O)CC(=O)C(F)(F)C(F)(F)C(F)(F)F)s1
inactive: [1] 105% | [2] 103% | [3] 105% | [4] 96.9% | [5] 111% | [6] 121% | [7] 104% | [8] 97.2% | [9] 119% | [10] 104% | [12] 98.7% | [13] 92.1% | [14] 111% | [15] 101% | [16] 103% | [17] 98.7% | [18] 105% | [19] 103%

CC(SC(C)C(=O)N/N=C/c1cccc(Cl)c1)C(=O)N/N=C\c1cccc(Cl)c1 (stereo not drawn)
inactive: [1] 86.8% | [2] 93.2% | [3] 84.3% | [4] 90.4% | [5] 20.5% | [6] 60% | [7] 15.2% | [8] 90.9% | [9] 74.7% | [10] 71.9% | [11] 79.7% | [12] 88.9% | [13] 28.1% | [14] 91.2% | [15] 69% | [16] 66.2% | [17] 106% | [18] 104% | [19] 85.1%

CS(=O)(=O)c1ccc(C(=O)N/N=C/c2ccccc2O)cc1
inactive: [1] 54.8% | [2] 55.2% | [3] 38.4% | [4] 28.3% | [5] 14.1% | [6] 15.1% | [7] 38.8% | [8] 33% | [9] 31.2% | [10] 40.4% | [11] 40.5% | [12] 63.5% | [13] 47.4% | [14] 53% | [15] 38.4% | [16] 38% | [17] 55.3% | [18] 22.6% | [19] 32.5%

O=[N+]([O-])c1ccc(SSc2ccc([N+](=O)[O-])cc2Cl)c(Cl)c1
inactive: [1] 89% | [2] 87.5% | [3] 98.2% | [4] 112% | [5] 92.2% | [6] 85.1% | [7] 96.3% | [8] 102% | [9] 127% | [10] 99.5% | [11] 77.8% | [12] 90.8% | [13] 78.2% | [14] 120% | [15] 103% | [16] 97.2% | [17] 119% | [18] 118% | [19] 103%

C=CCOC(=O)C1=C(C)NC2=C(C(=O)CC(C)(C)C2)C1c1ccc(OC)cc1 (stereo not drawn)
inactive: [1] 104% | [2] 98.4% | [3] 95.7% | [4] 90% | [5] 106% | [6] 82.8% | [7] 98.3% | [8] 97.8% | [9] 109% | [10] 110% | [11] 90.4% | [12] 104% | [13] 92.8% | [14] 105% | [15] 94.1% | [16] 105% | [17] 108% | [18] 96.2% | [19] 96.8%

C=C(C)[C@@H]1CC[C@]2(C(=O)NS(=O)(=O)c3ccccc3)CC[C@]3(C)[C@H](CC[C@@H]4[C@@]5(C)CC[C@H](OC(=O)NS(=O)(=O)c6ccccc6)C(C)(C)[C@@H]5CC[C@]43C)[C@@H]12
inactive: [2] 30.9% | [3] 34.1% | [6] 16.7% | [7] 18.3% | [9] 31.8% | [10] 43.3% | [12] 11.3% | [13] 39.7% | [15] 41.4% | [18] 27.8% | [19] 12.8%
active: [1] -9.55% | [4] -13.4% | [5] -53.8% | [8] -43.5% | [14] -25.9% | [16] 1.73% | [17] -34.3%

OC(COCc1ccccc1)COCc1ccccc1
inactive: [1] 110% | [2] 106% | [3] 112% | [4] 106% | [5] 112% | [6] 100% | [7] 99.9% | [8] 108% | [9] 110% | [10] 122% | [11] 99.3% | [12] 105% | [13] 108% | [14] 119% | [15] 115% | [16] 108% | [17] 110% | [18] 97.9% | [19] 103%

CCOC(=O)c1cnc(SCC)nc1SC#N
inactive: [1] 94.6% | [2] 142% | [3] 103% | [4] 121% | [5] 115% | [6] 31.8% | [7] 101% | [8] 101% | [9] 82.1% | [10] 103% | [12] 97.7% | [13] 98.2% | [14] 173% | [15] 103% | [16] 106% | [17] 89.2% | [18] 92.6% | [19] 84.7%
